# Screening data from PubChem BioAssay.
# ZTA counter – ZTA (EBV) inhibition in EBNA-1 counter-screen; P03206; ZTA-DNA binding, fluorescence polarization; inhibition, % at 11 µM; hit rate 0.15% among 320,000; AID 2234; in the data active = inhibition above about 33%
# EBNA-1 inhibitor – blocks EBNA-1 binding to DNA; EBNA-1 DNA binding, fluorescence polarization; inhibition, % at 14.8 µM; hit rate 0.34% among 300,000; in the data active = inhibition above about 28%
# PAFAH2 inh – PAFAH2 (human) inhibition | Q99487 | recombinant PAFAH2, FP-rhodamine activity probe, fluorescence polarization | inhibition, % at 3.39 µM | hit rate 0.99% among 340,000 | AID 492956;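 active = inhibition above the mean over all tested compounds plus 3 SD, cut at about 30% in these data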;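 also: inhibitors block probe labeling of enzyme so polarization drops; 0% = enzyme with DMSO and 100% = wells lacking PAFAH2 protein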
# PAFAH1B3 FP inh – inhibitors of human PAFAH1B3 | recombinant PAFAH1B3, FP-rhodamine probe, fluorescence polarization | inhibition, % at 3.39 µM | hit rate 0.28% among 340,000 | AID 492972;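 active = inhibition above the screen-wide average of all tested compounds plus 3 SD, cut at about 25% in these data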;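 also: 0% = enzyme with DMSO only and 100% = wells lacking PAFAH1B3 protein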
# PAFAH1B2 inh – inhibitors of human PAFAH1B2; recombinant PAFAH1B2, FP-rhodamine activity probe, fluorescence polarization; inhibition, % at 3.39 µM; hit rate 1.2% among 340,000; AID 492953;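 active = inhibition above the mean of all tested compounds plus 3 SD, cut at about 24% in these data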;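 also: 0% = enzyme with DMSO and 100% = wells lacking PAFAH1B2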
# pPAFAH FP inh – pPAFAH (human) enzyme inhibition | hit rate 1.5% among 330,000 | Q13093 | inhibition, % at 3.39 µM | recombinant pPAFAH, FP-rhodamine probe fluorescence polarization;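 active = inhibition above the mean inhibition across the screen plus 3 SD, cut at about 25% in these data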;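 also: inhibitors block binding of the rhodamine activity-based probe so polarization drops; 0% = enzyme with DMSO and 100% = wells lacking pPAFAH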
# Target sequence (Q13093 whole entry, looked up): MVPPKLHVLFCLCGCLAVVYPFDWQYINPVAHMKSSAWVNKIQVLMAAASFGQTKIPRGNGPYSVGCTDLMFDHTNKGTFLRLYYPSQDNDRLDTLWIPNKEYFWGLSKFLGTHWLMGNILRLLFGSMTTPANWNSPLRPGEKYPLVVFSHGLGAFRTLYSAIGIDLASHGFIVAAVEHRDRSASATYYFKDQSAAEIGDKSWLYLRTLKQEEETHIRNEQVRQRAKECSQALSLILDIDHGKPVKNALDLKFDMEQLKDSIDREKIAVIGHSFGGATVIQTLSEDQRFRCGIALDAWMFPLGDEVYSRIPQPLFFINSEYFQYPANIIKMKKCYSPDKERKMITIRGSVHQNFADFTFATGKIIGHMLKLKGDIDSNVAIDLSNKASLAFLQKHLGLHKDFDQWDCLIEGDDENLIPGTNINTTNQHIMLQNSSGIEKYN
# PAFAH2 confirm – confirmation of human PAFAH2 inhibitors | shares compounds with PAFAH2 inh | recombinant PAFAH2, FP-rhodamine activity probe, fluorescence polarization | inhibition, % at 3.39 µM | hit rate 65% among 2,300;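 active = mean inhibition over three repeats above a set limit taken from the earlier primary screen, cut at about 30% in these data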;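 also: inhibitor blocks binding of rhodamine activity probe so polarization falls; 0% = enzyme with DMSO and 100% = wells lacking PAFAH2 protein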
# An asterisk follows results filed as active; · = no result given. In the library only some 2.9% were active in any assay of this set; here they are far more common.
SMILES,ZTA counter,EBNA-1 inhibitor,PAFAH2 inh,PAFAH1B3 FP inh,PAFAH1B2 inh,pPAFAH FP inh,PAFAH2 confirm
O=c1[nH]c(=O)n(CCc2ccccc2)c(O)c1C=NC1CC1,9,8,·,·,·,3,·
COc1ccc(/C=C2\C(=O)NC(=S)N(C)C2=O)cc1C,-2,2,35*,4,3,0,0
O=C1Nc2ccc(Br)cc2C(c2ccc(Cl)cc2)=NC1O (configuration not stated),·,·,-3,3,8,·,·
Oc1c(Cl)cccc1Cc1cc(Cl)cc(Cl)c1O,·,·,37*,6,5,·,25
Cc1ccsc1/C=C1\C(=O)NC(=S)N(C)C1=O,4,-6,1,0,3,3,·
O=C(NC1CCCCC1)N1Cc2ccccc2-n2nncc2C1,·,·,-1,9,-1,·,·
O=C(c1ccco1)c1cn(Cc2ccc(Cl)cc2)c2ccccc12,19,6,-8,-8,2,4,·
Cn1cc(C(=O)OCC(=O)N2CCCCC2)c2ccccc21,-10,·,1,5,5,-7,·
Cc1cc(C(=O)OCC(=O)Nc2cccc(F)c2)c(C)n1C1CC1,-5,·,65*,9,1,6,51*
Cn1cc(C(=O)OCC(=O)NC2(C#N)CCCC2)c2ccccc21,-4,·,65*,3,0,10,49*
COc1cc(/C=C2\C(=O)NC(=O)N(c3ccccc3)C2=O)cc(OC)c1O,4,0,-1,10,5,3,·
Cc1cc(OCC(=O)N2C[C@H]3C[C@@H](C2)c2cccc(=O)n2C3)c2c(C)cc(=O)oc2c1,-6,7,38*,6,0,5,-3
COc1ccc(OC)c(CN2CCCC(C(=O)c3sccc3C)C2)c1 (configuration not stated),0,-10,-2,2,2,2,·
COc1ccc(C(O)P(=O)(Oc2ccccc2)Oc2ccccc2)cc1 (configuration not stated),-1,-18,33*,5,-1,-2,18
C=CCN1C(=O)/C(=C/c2cc(C)n(-c3cccnc3)c2C)C(=O)NC1=S,-10,-13,31*,-1,8,7,10
Cc1cc(C=C2C(=O)NC(=S)NC2=O)c(C)n1C1CCCC1,-10,-11,34*,10,12,10,15
Cc1cc(/C=C2\C(=O)NC(=O)N(c3ccc(Cl)cc3)C2=O)c(C)n1-c1sc2c(c1C#N)CCCC2,10,2,33*,4,3,13,18
Cn1cc(C(=O)OCC(=O)NC2(C#N)CCCCC2)c2ccccc21,·,·,81*,6,6,·,81*
Cc1ccc(-n2c(C)cc(/C=C3/C(=O)NC(=O)N(Cc4ccco4)C3=O)c2C)cc1,0,5,6,1,-3,11,·
Cn1cc(/C=C2\C(=O)NC(=O)N(c3ccccc3)C2=O)c2ccccc21,-2,13,39*,7,5,-1,36*
Cc1ccccc1-n1c(C)cc(/C=C2/C(=O)NC(=O)N(Cc3ccco3)C2=O)c1C,13,-5,42*,15,3,6,46*
COc1ccccc1NC(=O)COC(=O)c1cc(C)n(C2CC2)c1C,·,·,4,2,2,3,·
O=C(O)C1C(C(=O)O)C2(Cl)C(Cl)=C(Cl)C1(Cl)C2(Cl)Cl (configuration not stated),3,·,28,4,6,-2,·
COc1ccc(S(=O)(=O)N2CCOCC2)cc1NC(=O)COC(=O)Cc1ccccc1,·,·,0,3,-2,12,·
Cc1cc(/C=C2\C(=O)NC(=O)N(Cc3ccccc3Cl)C2=O)c(C)n1-c1ccc(C(=O)O)cc1,16,-15,34*,-1,5,11,24
CC(C)(C)n1cccc1/C=C1\C(=O)NC(=O)N(c2ccccc2)C1=O,9,-1,50*,-2,9,2,44*
CC(C)N1CCN(Cc2cccc([N+](=O)[O-])c2)CC1,1,-11,117*,5,9,6,5
C=CCn1c(O)c(C(C)=NCCCN(C)C)c(=O)[nH]c1=O,-3,-10,10,0,7,0,·
